Laboratory results as given in PubChem BioAssay (EPA / NIEHS).
The source made the active and inactive calls. The calls were made as follows: active = hit-call score of the fitted dose curve at least 0.9, where 1 is the maximum; inactive = score below 0.9. Peptide text beside a SMILES is read from it.

Key:
[1] = molecular target: Paired box protein Pax-6 (Homo sapiens) (UniProt P26367); assay: ATG_Pax6_CIS: Attagene CIS-FACTORIAL HepG2 Assay for human Paired Box 6 (PAX6) (AID 2282956); settings: HepG2 CIS-FACTORIAL PAX6 reporter transcription, RNA readout; actives raise or lower the signal
In short: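 Values derive from bidirectional curve fitting of reporter mRNA signal relative to DMSO. HepG2 cells bearing transfected cis-regulated MRTUs were exposed for 24 h; transcripts were read by RT-PCR and capillary electrophoresis.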

[2] = ATG_PXRE_CIS: Attagene CIS-FACTORIAL HepG2 Assay for human Pregnane X Receptor Element (PXRE) (AID 2282957); settings: HepG2 Attagene CIS-FACTORIAL PXRE reporter, mRNA; actives raise or lower the signal
In short: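 Using HepG2 transfected with multiple reporter transcription units, endogenous factor-driven transcription was scored as reporter mRNA after 24 h exposure.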

[3] = ATG_PPRE_CIS: Attagene CIS-FACTORIAL HepG2 Assay for human Peroxisome Proliferator-activated Response Element (PPRE) (AID 2282958); settings: HepG2 PPRE cis-element reporter, Attagene transcription factor profiling; actives raise or lower the signal
In short: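 Cells are first transfected transiently with the multiplexed reporter library, then dosed for 24 h. Total RNA is reverse-transcribed, amplified, fluorescently end-labeled and HpaI-cut before capillary electrophoresis; activity is fitted bidirectionally against DMSO controls.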

[4] = ATG_RORE_CIS: Attagene CIS-FACTORIAL HepG2 Assay for human RAR-related Orphan Receptor Element (RORE) (AID 2282959); settings: HepG2 Attagene cis-factorial RORE reporter, mRNA; actives raise or lower the signal
In short: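 Cells were HepG2 carrying transfected cis-regulated reporter constructs, dosed for 24 hours. Total RNA was reverse-transcribed and reporter cDNA amplified, fluorescently labeled and sized by capillary electrophoresis. Activity was fitted bidirectionally relative to DMSO.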

[5] = ATG_Sox_CIS: Attagene CIS-FACTORIAL HepG2 Assay for human SRY-box transcription factor (SOX) (AID 2282960); settings: HepG2 Attagene cis-factorial SOX reporter, mRNA; actives raise or lower the signal
In short: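 Transient MRTU transfection of HepG2; 24 h compound incubation; TriZol RNA, oligo(dT) RT, PCR, 6-FAM primer extension, HpaI cut, CE. Bidirectional fit, DMSO = baseline.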

[6] = molecular target: Transcription factor Sp1 (Homo sapiens) (UniProt P08047); assay: ATG_Sp1_CIS: Attagene CIS-FACTORIAL HepG2 Assay for human Specificity Protein 1 (Sp1) (AID 2282961); settings: HepG2 Sp1 cis-reporter transcription, actives raise or lower the signal
In short: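 Endogenous Sp1 activity was gauged in human liver HepG2 cells bearing transfected reporter units under a cis-regulating promoter. After 24 h dosing, reporter mRNA was quantified by RT-PCR with capillary electrophoresis, and activity fitted bidirectionally versus DMSO.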

[7] = ATG_SREBP_CIS: Attagene CIS-FACTORIAL HepG2 Assay for human Sterol Regulatory Element Binding (SREBP) (AID 2282962); settings: HepG2 Attagene cis-factorial SREBP reporter, mRNA; actives raise or lower the signal
In short: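 Values derive from bidirectional curve fitting with DMSO as baseline. The underlying measurement is reporter mRNA from cis-element-regulated units in transiently transfected HepG2, quantified by RT-PCR and capillary electrophoresis after 24 h exposure.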

[8] = molecular target: Signal transducer and activator of transcription 3 (Homo sapiens) (UniProt P40763); assay: ATG_STAT3_CIS: Attagene CIS-FACTORIAL HepG2 Assay for human Signal Transducer and Activator of Transcription 3 (STAT3) (AID 2282963); settings: HepG2, Attagene cis-factorial STAT3 reporter transcription; actives raise or lower the signal
In short: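 Readout is reporter transcript quantified by RT-PCR and capillary electrophoresis, with 6-FAM primer extension and HpaI digestion. Total RNA is taken 24 h after dosing transiently transfected HepG2 carrying cis-regulated reporter units. Bidirectional fit against DMSO.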

[9] = ATG_TA_CIS: Attagene CIS-FACTORIAL HepG2 Assay for human TA Basal Promoter (AID 2282964); settings: HepG2 Attagene CIS-factorial TA basal promoter reporter; actives raise or lower the signal
In short: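 HepG2 cells transiently transfected with multiplexed cis-promoter reporter units, dosed 24 h. Reporter mRNA measured by RT-PCR, 6-FAM labelling, HpaI digestion and capillary electrophoresis; bidirectional fit versus DMSO baseline, serving as background control.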

[10] = ATG_PBREM_CIS: Attagene CIS-FACTORIAL HepG2 Assay for human Phenobarbital-responsive Enhancer Module (PBREM) (AID 2282955); settings: HepG2 PBREM cis-reporter, Attagene multiplexed transcription; actives raise or lower the signal
In short: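 Fluorescence of labelled reporter cDNA fragments, resolved by capillary electrophoresis, gives mRNA induction in transfected HepG2 cells treated for 24 h; DMSO serves as negative control and baseline.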

Measured: AC50

Chain of Signal transducer and activator of transcription 3 (Homo sapiens) (P40763 whole entry, looked up): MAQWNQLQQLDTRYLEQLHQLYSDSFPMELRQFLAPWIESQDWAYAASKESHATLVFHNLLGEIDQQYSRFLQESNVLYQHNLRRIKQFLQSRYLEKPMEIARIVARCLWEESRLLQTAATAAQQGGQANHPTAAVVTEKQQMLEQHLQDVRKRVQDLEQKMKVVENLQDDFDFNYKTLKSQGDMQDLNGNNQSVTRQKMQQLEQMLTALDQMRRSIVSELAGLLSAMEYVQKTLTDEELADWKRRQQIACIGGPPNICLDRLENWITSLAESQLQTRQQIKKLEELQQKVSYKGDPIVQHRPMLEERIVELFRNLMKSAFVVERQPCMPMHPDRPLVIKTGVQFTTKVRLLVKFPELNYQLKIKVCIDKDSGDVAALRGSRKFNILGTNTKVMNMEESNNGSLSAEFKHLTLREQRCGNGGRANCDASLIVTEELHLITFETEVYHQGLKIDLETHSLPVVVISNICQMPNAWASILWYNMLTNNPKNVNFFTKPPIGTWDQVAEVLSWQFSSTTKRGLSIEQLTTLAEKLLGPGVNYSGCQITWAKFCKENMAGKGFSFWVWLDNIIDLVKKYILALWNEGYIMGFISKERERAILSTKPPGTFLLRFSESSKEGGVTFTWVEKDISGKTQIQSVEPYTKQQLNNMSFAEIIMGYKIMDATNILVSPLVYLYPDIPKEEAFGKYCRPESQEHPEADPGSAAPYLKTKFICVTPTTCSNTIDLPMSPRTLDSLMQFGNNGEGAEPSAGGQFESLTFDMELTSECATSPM
Chain of Transcription factor Sp1 (Homo sapiens) (P08047 whole entry, looked up): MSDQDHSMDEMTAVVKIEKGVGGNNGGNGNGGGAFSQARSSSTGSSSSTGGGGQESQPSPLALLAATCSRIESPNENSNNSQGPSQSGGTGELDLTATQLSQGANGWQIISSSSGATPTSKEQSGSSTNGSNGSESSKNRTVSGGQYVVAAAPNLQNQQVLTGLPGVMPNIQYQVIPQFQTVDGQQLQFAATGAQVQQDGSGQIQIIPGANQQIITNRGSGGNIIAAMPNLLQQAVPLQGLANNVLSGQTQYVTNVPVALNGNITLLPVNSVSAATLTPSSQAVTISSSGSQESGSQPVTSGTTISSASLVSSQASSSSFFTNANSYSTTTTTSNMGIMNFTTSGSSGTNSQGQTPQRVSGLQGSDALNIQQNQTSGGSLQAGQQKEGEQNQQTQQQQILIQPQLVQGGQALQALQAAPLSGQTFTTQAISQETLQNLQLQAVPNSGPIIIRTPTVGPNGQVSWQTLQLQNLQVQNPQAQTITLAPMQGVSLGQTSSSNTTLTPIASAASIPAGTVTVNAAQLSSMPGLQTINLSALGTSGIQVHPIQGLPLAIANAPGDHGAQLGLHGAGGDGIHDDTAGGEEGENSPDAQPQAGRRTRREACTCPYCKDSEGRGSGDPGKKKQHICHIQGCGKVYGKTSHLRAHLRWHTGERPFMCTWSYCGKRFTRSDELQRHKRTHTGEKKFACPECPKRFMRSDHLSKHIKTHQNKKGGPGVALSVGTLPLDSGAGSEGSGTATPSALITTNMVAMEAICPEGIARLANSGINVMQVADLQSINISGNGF
Chain of Paired box protein Pax-6 (Homo sapiens) (P26367 whole entry, looked up): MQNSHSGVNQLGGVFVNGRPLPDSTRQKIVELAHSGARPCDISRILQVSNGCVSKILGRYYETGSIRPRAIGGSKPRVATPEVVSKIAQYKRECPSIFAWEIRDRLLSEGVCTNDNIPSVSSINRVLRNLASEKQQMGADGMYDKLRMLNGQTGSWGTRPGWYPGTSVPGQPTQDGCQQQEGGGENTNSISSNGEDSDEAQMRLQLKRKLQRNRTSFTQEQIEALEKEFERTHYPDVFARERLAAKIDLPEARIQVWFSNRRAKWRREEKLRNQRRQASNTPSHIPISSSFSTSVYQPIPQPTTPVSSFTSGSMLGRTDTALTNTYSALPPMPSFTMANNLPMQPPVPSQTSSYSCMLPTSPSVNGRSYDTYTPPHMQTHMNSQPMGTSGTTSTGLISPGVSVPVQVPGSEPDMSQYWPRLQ

O=C(O)/C=C/c1ccccc1
not listed: [10]
inactive: all other assays above

CCCCCCCCC(CO)CCCCCC (stereo not given)
active: [10] 166 µM | [8] 133 µM
not listed: [3] | [4]
inactive: all other assays above

CCC(C)N (stereo not given)
active: [2] 47.5 µM
not listed: [10]
inactive: all other assays above

CC(C)CCCCCOC(=O)CS
active: [2] 11.8 µM
not listed: [3] | [5]
inactive: all other assays above

CCOc1ccc(NC(N)=O)cc1
not listed: [3] | [4]
inactive: all other assays above

CCCCCCCCCCCCC
not listed: [10]
inactive: all other assays above

C[N+](C)(C)CCCNS(=O)(=O)C(F)(F)C(F)(F)C(F)(F)C(F)(F)C(F)(F)C(F)(F)C(F)(F)C(F)(F)F
active: [2] 41.7 µM
not listed: [3] | [4] | [5]
inactive: all other assays above

Oc1c(Cl)cc(Cl)c(Cl)c1Cl
inactive: [5] | [6] | [7] | [8]
active: [1] 82.6 µM | [2] 26.5 µM | [3] 21.9 µM | [4] 43.4 µM | [9] 61.5 µM

Cc1ccc(S(=O)(=O)N=C=O)cc1
not listed: [10]
inactive: all other assays above

C=C(C)[C@@H]1CC=C(C)CC1
not listed: [3] | [4]
inactive: all other assays above

CC1=CCC(C(C)C)C=C1 (stereo not given)
active: [2] 3.56 µM
not listed: [3] | [4]
inactive: all other assays above

C=C(C)C1CC=C(C)CC1 (stereo not given)
not listed: [3] | [4]
inactive: all other assays above

O=C(O[C@@H]1Cc2c(O)cc(O)cc2O[C@@H]1c1cc(O)c(O)c(O)c1)c1cc(O)c(O)c(O)c1
not listed: [3] | [4]
inactive: all other assays above

Nc1ccc(Cl)c(N)c1
not listed: [10]
inactive: all other assays above

Cc1cccc(C(C)(C)C)c1O
inactive: [1] | [6] | [7] | [8] | [9]
active: [10] 16.8 µM | [2] 4.59 µM

[Cl][Sc]([Cl])[Cl]
not listed: [3] | [4]
inactive: all other assays above

Nc1ccc(C(=O)OCCCOC(=O)c2ccc(N)cc2)cc1
active: [2] 27.5 µM | [9] 63.7 µM
not listed: [3] | [4]
inactive: all other assays above

CCCCC1CCC(=O)O1 (stereo not given)
active: [2] 22.4 µM
not listed: [3] | [4]
inactive: all other assays above

O=C1CCCN1C1CCCCC1
active: [2] 57.1 µM
not listed: [3] | [4]
inactive: all other assays above

CCC1COC(=O)O1 (stereo not given)
active: [2] 16.6 µM
not listed: [10]
inactive: all other assays above

CCc1cccc(C)c1N
active: [2] 47.7 µM
not listed: [10]
inactive: all other assays above

C1CNCCN1
not listed: [3] | [5]
inactive: all other assays above

COC(=O)[C@H](Cc1ccccc1)NC(=O)[C@@H](N)CC(=O)O (H-Asp-Phe-OMe)
not listed: [10]
inactive: all other assays above

C=C1C[C@H]2[C@@H]3C=C(C)C4=CC(=O)CC[C@]4(C)[C@H]3CC[C@]2(C)[C@@]1(OC(C)=O)C(C)=O
inactive: [4] | [6] | [8]
active: [10] 113 µM | [1] 63 µM | [2] 3.44 µM | [7] 63 µM | [9] 50.8 µM

CC1=CC=C(C(C)C)CC1
active: [2] 3.61 µM
not listed: [3] | [4]
inactive: all other assays above

O=c1c(O)c(-c2ccc(O)cc2O)oc2cc(O)cc(O)c12
active: [2] 26.5 µM
not listed: [3] | [4]
inactive: all other assays above
